KCNQ2 block – KCNQ2 (rat) channel inhibition. CHO-K1 KCNQ2, FluxOR thallium flux, 20 min; stronger effect = lower value. AID 2156. O88943. 1.1% of 310,000 active. B-score at 10 µM;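 active = fluorescence ratio B-score at most minus 3 library SDs, with starting brightness B-score within 2 library SDs, cut at about -5.5 in these data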
KCNQ2 pot – KCNQ2 (rat) channel potentiation. B-score at 10 µM. 0.54% of 310,000 active. CHO-K1 KCNQ2, FluxOR thallium flux fluorescence; stronger effect = higher value. AID 2239;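 active = fluorescence ratio B-score at least 3 SD of library B-scores, with initial fluorescence B-score within 3 of them, cut at about 5.3 in these data; same plate scores as AID 2156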;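 also: B-score of peak minus minimum over baseline fluorescence ratio after K+ and Tl+ stimulus; positive B-score means potentiation of KCNQ2 with more thallium influx and brighter signal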
Kir21 confirm – confirmation of mouse Kir2.1 potassium channel inhibitors; Tl flux remaining, % of negative control (stronger effect = lower value), % at 10 µM; Kir2.1-expressing cells, FluxOR thallium flux fluorescence; stronger effect = lower value; AID 2032; shares compounds with KCNQ2 pot; 41% of 2,300 active;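 active = Primary-screen hit whose thallium flux fell at least 3 control SD below untreated wells in both duplicates, with normal baseline fluorescence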;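 also: 0% = blank wells without stimulus and 100% = stimulated no-compound controls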
HEK293 Tl flux – alters thallium flux in parental HEK293 cells, Kir2.1 counter-screen. shares compounds with KCNQ2 pot. FluxOR thallium flux fluorescence; 0% = unstimulated blank wells. FluxOR signal as % of negative control (100 = no effect), % at 10 µM. 19% of 2,300 active;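 active = dye signal at least 3 control SD above or below untreated wells in both duplicates, raw fluorescence within 3, either direction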;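 also: percent is based on the flux ratio of peak minus minimum fluorescence over baseline F0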
CHO-K1 ctr – counter-screen for KCNQ2 potentiators: effect in parental CHO-K1 cells; 43% of 1,200 active; FluxOR thallium flux fluorescence; zero = vehicle mean+3SD, 100% = vehicle-minus-blank window; shares compounds with KCNQ2 pot; activity increase over 3SD of controls, % at 10 µM;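 active = signal rise of at least 3 SD above the untreated control mean, in both duplicate wells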;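 also: counter screen of KCNQ2 potentiator hits so any rise reflects channel-independent effects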
KCNQ1 pot spec – tests whether KCNQ2 potentiators also act on human KCNQ1; activation over 3SD threshold, % at 10 µM; shares compounds with KCNQ2 pot; CHO KCNQ1 stable, FluxOR thallium flux fluorescence; beyond 3SD, as % of vehicle-control signal; 28% of 1,200 active;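 active = fluorescence ratio rise of at least 3 SD of vehicle wells above their mean, in both replicate wells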;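 also: 0% = vehicle mean plus 3 SD and 100% = vehicle minus unstimulated blank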
Target sequence (P51787 whole entry, looked up): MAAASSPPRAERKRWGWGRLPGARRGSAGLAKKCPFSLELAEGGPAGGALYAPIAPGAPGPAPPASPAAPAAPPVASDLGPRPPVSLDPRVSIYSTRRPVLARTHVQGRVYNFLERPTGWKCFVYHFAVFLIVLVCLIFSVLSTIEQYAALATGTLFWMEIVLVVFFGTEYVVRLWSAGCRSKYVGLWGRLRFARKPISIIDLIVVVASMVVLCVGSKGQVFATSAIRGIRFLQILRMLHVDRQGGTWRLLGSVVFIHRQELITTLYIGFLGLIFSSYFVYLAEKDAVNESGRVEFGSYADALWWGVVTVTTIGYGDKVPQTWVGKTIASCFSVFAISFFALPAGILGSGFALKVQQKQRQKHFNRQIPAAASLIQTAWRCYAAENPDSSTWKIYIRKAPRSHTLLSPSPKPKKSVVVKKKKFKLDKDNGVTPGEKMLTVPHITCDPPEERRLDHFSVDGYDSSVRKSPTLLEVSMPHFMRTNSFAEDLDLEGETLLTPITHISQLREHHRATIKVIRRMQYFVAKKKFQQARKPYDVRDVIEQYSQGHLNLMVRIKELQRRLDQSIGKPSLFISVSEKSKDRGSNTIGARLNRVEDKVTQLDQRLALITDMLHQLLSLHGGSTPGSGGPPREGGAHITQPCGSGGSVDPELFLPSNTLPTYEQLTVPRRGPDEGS
KCNQ2 pot conf – confirmation of rat KCNQ2 potassium channel potentiators. shares compounds with KCNQ2 pot. CHO-KCNQ2 cells, FluxOR thallium flux fluorescence. potentiation, less the hit threshold, % at 10 µM. 68% of 1,200 active;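 active = fluorescence ratio rising 3 SD or more over the vehicle control mean in both replicates, plus primary screen hit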;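 also: peak minus minimum thallium fluorescence divided by baseline after K/Tl stimulus; 0% = vehicle mean plus 3 SD and 100% = vehicle minus unstimulated blank difference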
Kir2-1 sel – selectivity of KCNQ2 potentiators: effect on mouse Kir2.1; activity over 3SD threshold, % at 10 µM; AID 2345; shares compounds with KCNQ2 pot; 2% of 1,200 active; HEK293 Kir2.1, FluxOR thallium flux fluorescence;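 active = fluorescence ratio rise of at least 3 SD above the vehicle-control mean, seen in both replicates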;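 also: 0% = vehicle mean plus 3 SD and 100% = vehicle minus no-stimulus blank window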
KCNQ2 W236L pot – potentiates the retigabine-insensitive rat KCNQ2 W236L mutant channel; shares compounds with KCNQ2 pot; CHO KCNQ2-W236L, automated patch clamp current; current increase over 3SD of negative controls (%), stronger effect = higher value, % at 25 µM; 10% of 940 active; AID 2558;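 active = current increase at least 3 SD of the untreated controls above them in both duplicate recordings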
* marks the source's active call; other numbers are inactive results; i = inactive; . = not tested or not shown. Only some compounds are listed: those with a hit (about 1.6% of all), similar ones and a draw of the others.

SMILES	KCNQ2 block	KCNQ2 pot	Kir21 confirm	HEK293 Tl flux	others
COc1cc(CNC(=O)c2ccccc2NC(=O)C2=C(C)OCCS2)cc(OC)c1OC	i	.	.	.
CC(C)c1nnc(NC(=O)c2nc(S(=O)(=O)Cc3ccc(F)cc3)ncc2Cl)s1	i	11.3*	i	i	CHO-K1 ctr=-2.6;KCNQ1 pot spec=-14.1;KCNQ2 pot conf=58.1*;Kir2-1 sel=-47.9;KCNQ2 W236L pot=28.3%*
CCS(=O)(=O)N1CCC(NC(=O)C(Cc2cc(OC)ccc2OC)NC(C)=O)CC1 (centres undefined)	i	0.68	i	i
Cc1ccc(Cn2ncc3c(N4CCN(Cc5ccc(Cl)cc5)CC4)ncnc32)cc1	i	.	.	.
CN1/C(=C\C=O)C(C)(C)c2ccccc21	i	1.51	.	.
O=C(/C=C/c1ccccc1Cl)c1ccccc(=O)c1O	i	8.44*	i	153.0%*	CHO-K1 ctr=-4.4;KCNQ1 pot spec=4.1*;KCNQ2 pot conf=-6.3;Kir2-1 sel=-45.1
CC(NC(=O)NC1CCCCC1)c1ccc2c(c1)OCO2 (centres undefined)	i	20.9*	i	i	CHO-K1 ctr=11.7*;KCNQ1 pot spec=-24.3;KCNQ2 pot conf=61.6*;Kir2-1 sel=-34.3;KCNQ2 W236L pot=i
CCNC(=O)CC1C(=O)N(CC)C(=S)N1NC(=O)c1cccnc1 (centres undefined)	i	.	.	.
COc1ccc(C)cc1S(=O)(=O)N1CCOCC1	i	0.74	.	.
CC(C)CC(=O)/C(=C\c1ccc(Cl)cc1Cl)n1cncn1	-5.61*	-5.61	44.5%*	i
O=C(CCN1CCC(c2ccccc2)C1)c1ccccc1 (centres undefined)	i	.	.	.
Cc1cc(C(=O)N2CCCC(Nc3ccccc3)C2)c2ccc(F)cc2n1 (centres undefined)	i	.	.	.
OCCNCc1c(OCc2ccc(Cl)cc2)ccc2ccccc12	i	0.51	37.0%*	i
CCCCNC(=O)c1nn2c(C(F)(F)F)cc(-c3ccc(OC)cc3)nc2c1Br	i	0.14	.	.
O=C(Cc1ccccc1)NN1CCCCC1	i	0.05	.	.
OC(CNCCc1ccc(C(F)(F)F)cc1)COC(c1ccccc1)c1ccccc1 (centres undefined)	i	.	51.0%*	68.0%*
N#Cc1ccc(CSCC(=O)NN=C2CCCC2)cc1	i	.	.	.
CCCN1C(=O)c2ccccc2NC1c1ccc(Cl)c(Cl)c1 (centres undefined)	i	.	.	.
O=C(CCc1nnc2ccc(NCc3ccco3)nn12)Nc1cccc(F)c1	i	.	.	.
COc1ccc(Cl)cc1N(CC(=O)NC(C(C)C)C(C)C)S(C)(=O)=O	i	1	.	.
Cc1ccc(S(=O)(=O)CCC(=O)OCC(=O)NCC(=O)Nc2c(C)cc(C)cc2C)cc1	i	0.78	.	.
NC(=O)C(c1ccc(Cl)cc1)c1ncc(C(F)(F)F)cc1Cl (centres undefined)	i	3.41	.	.
O=C1C2CC=CCC2C(=O)N1Cc1ccccc1Cl (centres undefined)	i	0.49	.	.
Cc1ccccc1NC(=O)C(=O)NNC(=O)COc1ccc2ccccc2c1	i	6.97*	i	248.5%*	CHO-K1 ctr=-4.3;KCNQ1 pot spec=-15.1;KCNQ2 pot conf=19.9*;Kir2-1 sel=-21.1;KCNQ2 W236L pot=i
CC(C)Oc1ccc(C(=O)NC(=S)Nc2ccc(Cl)c(C(=O)O)c2)cc1	i	.	.	.
SMILES	KCNQ2 block	KCNQ2 pot	Kir21 confirm	HEK293 Tl flux	others
COc1ccc(Nc2nc(NCC3CCCO3)c3ccccc3n2)c(OC)c1 (centres undefined)	i	.	30.0%*	i
COc1ccc(CCNC(=O)COc2ccc(N(C)S(=O)(=O)c3ccc(Cl)cc3)cc2)cc1	-6.47*	-6.47	i	i
COc1ccccc1N1CCN(C(=O)c2ccc(C(C)(C)C)cc2)CC1	i	.	.	.
CC(C)c1ccc(NC(=O)C2CC3CCC2C3)cc1 (centres undefined)	i	25.9*	i	i	CHO-K1 ctr=29.6*;KCNQ1 pot spec=-12.4;KCNQ2 pot conf=66.5*;Kir2-1 sel=-22.9;KCNQ2 W236L pot=i
COC(=O)c1c(NC(=O)c2ccccc2N(C)S(=O)(=O)c2ccccc2)sc2c1CCCC2	i	.	.	.
O=C(CCSCc1ccc(Cl)cc1)NCc1cccnc1	i	0.57	.	.
CCCCCCCCCCCCCCCC[N+](C)(C)CC	i	.	52.5%*	i
CC(NC(=O)C1CCCCC1)c1ccc2c(c1)OCCO2 (centres undefined)	i	5.65*	i	i	CHO-K1 ctr=6.0*;KCNQ1 pot spec=39.0*;KCNQ2 pot conf=8.5*;Kir2-1 sel=-17.4;KCNQ2 W236L pot=i
COc1ccc(/C=N\NC(=O)c2sccc2C)cc1Cn1nc(C)cc1C	i	.	.	.
O=C(Nc1nc(-c2ccccc2)cs1)C1CCCCN1S(=O)(=O)c1ccccc1 (centres undefined)	i	.	.	.
COc1ccc(C(=O)/C=C/c2cccs2)c(OC(=O)N2CCOCC2)c1	i	0.23	.	.
CC(C)C1Cc2c(sc(NC(=S)NC(=O)c3ccccc3)c2C#N)CO1 (centres undefined)	i	1.59	.	.
N#C/C(=N\Nc1cccc(C(F)(F)F)c1)C(=O)c1csc(-c2cccnc2)n1	i	6.38*	i	69.5%*	CHO-K1 ctr=18.7*;KCNQ1 pot spec=-1.9;KCNQ2 pot conf=-3.8;Kir2-1 sel=-35.6
O=C(c1cccc(N2C(=O)C3C4C=CC(C4)C3C2=O)c1)N1CCN(c2ccccc2Cl)CC1 (centres undefined)	i	0.49	.	.
CCN1c2ccccc2-c2nc3ccccc3n2C1c1ccco1 (centres undefined)	i	.	i	i
COc1ccc(CNCCC(c2ccc(F)cc2)c2ccc(OC)cc2)cc1 (centres undefined)	i	.	.	.
CC(C)OCCCNC(=O)C(Cc1ccccc1)NS(=O)(=O)c1ccc2c(c1)CCC(=O)N2 (centres undefined)	i	.	.	.
Cc1ccc2nc(NCc3ccccc3)[nH]c2c1	i	.	22.5%*	i
Cc1c[n+](CC(=O)c2ccccc2)cs1	i	0.2	.	.
Cc1cc(C(=O)NC2CC(C)(C)Cc3c2cnn3-c2cccc(F)c2)nn1C (centres undefined)	i	1.17	.	.
COc1cccc(-c2cc(C(=O)Nc3cccnc3)c3ccccc3n2)c1	i	.	.	.
CN(Cc1ccccc1F)C(=O)c1sccc1-c1ccccc1	i	.	53.5%*	i
Cc1ccc(Oc2ccc(OCC(=O)NC3CCS(=O)(=O)C3)cc2)cc1 (centres undefined)	i	.	.	.
CCn1c(CC(=O)Nc2ccc(C)cc2)nnc1SCC(=O)NCc1ccccc1	i	.	.	.
CC(=O)N(C1CC(C)C(C#N)(C#N)C1(C#N)C#N)N(C)C (centres undefined)	i	23.8*	i	63.0%*

Assay outcomes: PubChem, Johns Hopkins Ion Channel Center
